Experimental data from ChEMBL document CHEMBL3988442, “University of Dundee, Small-Polar-MMV Screening Library” (2021).

biological target: AMP-activated protein kinase, AMPK (Homo sapiens) (UniProt P54646+O43741+P54619+Q9UGJ0+Q9Y478+Q13131+Q9UGI9); experiment: AMP-dependent Kinase enzyme assay. An in vitro enzyme assay that detects ADP turnover that is directly proportional to AMPK activity. This uses naive AMPK that is activated during the assay with MK-8722; format: functional; parameters: scale not given: direction of the effect not stated beside the values; conditions: 30 µM

| SMILES | Percent Effect |
| --- | --- |
| CNc1cc2c(nn1)CCN(C(=O)c1ccc(-n3cccn3)nc1)C2 | -15.7% |
| Cc1cnn(C2CN(c3nc(-c4ccncc4)nc4c3CCC4)C2)c1 | 4.55% |
| CN(C)S(=O)(=O)c1ccc(=O)n(CC2CCCO2)c1 (stereo not given) | 20.4% |
| Cc1nccn1-c1cccc(N2CCC(OCC3CCCCO3)CC2)n1 (stereo not given) | 6.51% |
| COc1ccnc(CNc2nc(C)nc3ccsc23)c1 | -0.808% |
| CCn1cnnc1CCNC(=O)c1ccc(Br)cc1F | -0.992% |
| CCc1noc(C(C)N2CCN(Cc3noc(C4CC4)n3)CC2)n1 (stereo not given) | 0.498% |
| CCc1nc(C)c(C(=O)N2C[C@@H](C(=O)O)[C@H](C3CC3)C2)s1 | 2.29% |
| COc1ccc(-c2cc3nc(CCNC(=O)C4CC4)nn3cn2)cc1 | -2.76% |
| CCCN(CC(=O)N(C)C)C(=O)c1ccc(-c2nc(C)cs2)cc1 | 4.25% |
| Cc1cccnc1NC(=O)c1ccc(F)c(S(=O)(=O)NC2CC2)c1 | -4.18% |
| Cc1noc(CCCC(=O)N2CSCC2C(=O)NCC2CC2)n1 (stereo not given) | -0.369% |
| CN(C)C(=O)c1cncnc1-c1ccc(CNC(=O)C2CCCO2)cc1 (stereo not given) | -0.401% |
| CCCc1nnc(N2CCN(C3CCCC3)CC2)o1 | 3.52% |
| CCc1nc(CCNc2ncccn2)sc1C | -7.35% |
| Cc1nccn1[C@@H]1CC[C@@H](N(C)S(=O)(=O)c2ccccc2F)[C@H]1O | 5.86% |
| CCc1ncc(CN2CCOC(Cc3cccc(F)c3)C2)cn1 (stereo not given) | 6.71% |
| NS(=O)(=O)c1ccc(NCc2ccco2)c2ncccc12 | -2.08% |
| COC(=O)CC1CCCCN1CC(=O)NCCc1ccc(F)cc1 (stereo not given) | 6.06% |
| CSc1ccccc1NC(=O)c1ccc(N2CCOCC2)nn1 | -1.6% |

| SMILES | Percent Effect |
| --- | --- |
| O=C(NCc1nncn1C1CC1)c1ccccc1Oc1cccnc1 | -0.563% |
| Cc1c(C(=O)N2CCCN(S(C)(=O)=O)CC2)cnn1C | 10.1% |
| O=C1CN([C@@H]2CC[C@@H](NS(=O)(=O)c3ccccc3F)[C@H]2O)CCN1 | -4.46% |
| c1cn(Cc2ccc(N3CCCN(C4CCCC4)CC3)nc2)cn1 | 11.7% |
| CN(C)c1ccc(C(=O)Nc2ccn(CC(N)=O)n2)cn1 | 10.9% |
| CCn1cnnc1CNC(=O)c1ccc(Br)cc1F | -10.5% |
| CNC(=O)c1ccnc(N2CCCC(COc3cccc(C)c3)C2)c1 (stereo not given) | 29.8% |
| Clc1cc(NCc2nccs2)nc2[nH]ccc12 | 15.1% |
| Cc1ccc(OCc2occc2C(=O)N2CC[C@H](CO)[C@@H](O)C2)cc1 | 14.2% |
| CC(=O)Nc1ccc(CNC(=O)CNCc2nnc(C)o2)cc1 | -8.94% |
| CS(=O)(=O)CCC(=O)Nc1ccsc1 | -6.46% |
| CC(Cc1cccc(F)c1)C(=O)NS(=O)(=O)c1cnn(C)c1 (stereo not given) | -5.21% |
| COc1nsc2nc(C3CCCN3c3ncccn3)ccc12 (stereo not given) | 13.7% |
| COCCN1C[C@H]2CC[C@@H]1CN(C(=O)CCc1n[nH]c(C)c1C)C2 | -0.161% |
| CCNC(=O)[C@@H]1C[C@@H](N)CN1C(=O)c1cc2ccccc2[nH]1 | 8.12% |
| CCc1ncc(C(=O)NCCN2CCNC2=O)cn1 | 0.385% |
| O=C(c1cncc(NCC2COc3ccccc3C2)n1)N1CCCC1 (stereo not given) | 8.04% |
| COc1ccc(Br)c(NC(=O)NCc2cnn(C)c2)c1 | -1.99% |
| CC(=O)N1CCCC1CCc1ccc(Cl)nn1 (stereo not given) | 12.8% |
| CC(C)(CNc1c(C#N)cnc2ccc(Cl)cc12)C(N)=O | 6.25% |
